About 79,000 compounds went through this panel and 15% of them were active in at least one assay; those are over-represented in the sample as a whole. Activity calls are given as the source filed them. Cut-off read from the data, not from the text of the source: active = growth inhibition above about 70%; inactive = the rest.
Key:
[1] = NCI Yeast Anticancer Drug Screen. Data for the rad52 strain (AID 147);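 note: 0% = growth of vehicle-treated control cultures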; conditions: S. cerevisiae rad52 mutant growth inhibition, hits give high values
Procedure, shortened: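 Read-out: growth inhibition versus vehicle-treated controls. Cells were a DNA repair-deficient yeast strain treated with compounds.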

[2] = NCI Yeast Anticancer Drug Screen. Data for the wt1 strain (AID 149);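 note: 0% = growth of vehicle-treated wt1 cultures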; conditions: S. cerevisiae wt1 strain (SPY 50644) growth inhibition, hits give high values
Procedure, shortened: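 wt1 yeast, compound-treated; % growth inhibition vs vehicle control.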

[3] = NCI Yeast Anticancer Drug Screen. Data for the rad50EPP+ strain (AID 151);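 note: 0% = growth of vehicle-treated control cultures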; conditions: S. cerevisiae rad50 mutant strain, hits give high values
Procedure, shortened: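 Growth inhibition read against vehicle controls in rad50EPP+ yeast, a strain altered in DNA damage repair, after compound exposure.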

[4] = NCI Yeast Anticancer Drug Screen. Data for the mgt1 strain (AID 153); conditions: S. cerevisiae mgt1 mutant growth inhibition, hits give high values
Procedure, shortened: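 mgt1 yeast grown with test compound; read-out is growth inhibition versus vehicle-treated cultures.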

[5] = NCI Yeast Anticancer Drug Screen. Data for the mec2-1 strain (AID 157); conditions: S. cerevisiae mec2-1 strain, hits give high values
Procedure, shortened: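 Yeast mec2-1 mutant treated with compound. Readout: growth inhibition vs vehicle controls.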

[6] = NCI Yeast Anticancer Drug Screen. Data for the rad14 strain (AID 159);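 note: 0% = growth of vehicle-treated control cultures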; conditions: S. cerevisiae rad14 strain growth inhibition, hits give high values
Procedure, shortened: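 Test compounds were applied to a repair-deficient yeast strain. Its growth was then compared with that of cultures given vehicle alone, and inhibition was expressed relative to those controls.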

[7] = NCI Yeast Anticancer Drug Screen. Data for the sgs1 mgt1 strain (AID 161);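 note: 0% = growth of cultures given vehicle only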; conditions: S. cerevisiae sgs1 mgt1 strain, hits give high values
Procedure, shortened: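 Mutant yeast exposed to compound; growth scored against vehicle-only wells.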

[8] = NCI Yeast Anticancer Drug Screen. Data for the cln2 rad14 strain (AID 165);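 note: 0% = growth equal to vehicle treated cultures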; conditions: S. cerevisiae cln2 rad14 strain, hits give high values
Procedure, shortened: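 cln2 rad14 yeast strain; compound exposure; growth inhibition read vs vehicle controls.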

[9] = NCI Yeast Anticancer Drug Screen. Data for the bub3 strain (AID 167); conditions: S. cerevisiae bub3 mutant strain, hits give high values
Procedure, shortened: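 Yeast carrying a defined mutation is treated with each compound, and growth is compared with that of vehicle-exposed cells to give inhibition.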

[10] = NCI Yeast Anticancer Drug Screen. Data for the wt2 strain (AID 169);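 note: 0% = growth of vehicle-treated yeast cultures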; conditions: S. cerevisiae wt2 strain growth inhibition, hits give high values
Procedure, shortened: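 Read-out: growth inhibition versus vehicle-treated control cultures after compound exposure of the yeast strain.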

[11] = NCI Yeast Anticancer Drug Screen. Data for the mlh1 strain (AID 171);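 note: 0% = growth of vehicle-treated control cultures of the same strain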; conditions: S. cerevisiae mlh1 strain growth inhibition, hits give high values
Procedure, shortened: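 Read-out: growth inhibition versus vehicle controls. Strain: engineered yeast with a defined DNA repair or cell cycle defect, compound-treated.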

[12] = NCI Yeast Anticancer Drug Screen. Data for the sgs1 strain (AID 173);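 note: 0% = growth of vehicle-only control cultures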; conditions: S. cerevisiae sgs1 mutant, hits give high values
Procedure, shortened: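 Read-out: yeast growth inhibition relative to vehicle controls, following compound exposure of a strain with a defined DNA repair/cell cycle alteration.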

[13] = NCI Yeast Anticancer Drug Screen. Data for the mlh1 rad18 strain (AID 175); conditions: S. cerevisiae mlh1 rad18 strain growth inhibition, hits give high values
Procedure, shortened: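 Yeast w/ defined DNA-repair lesions; compound exposure; growth vs vehicle controls → % inhibition.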

[14] = NCI Yeast Anticancer Drug Screen. Data for the rad18 strain (AID 177); conditions: S. cerevisiae rad18 mutant growth inhibition, hits give high values
Procedure, shortened: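 Readout: growth inhibition vs vehicle controls. Cells: genetically altered yeast strain, DNA repair defect.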

[15] = NCI Yeast Anticancer Drug Screen. Data for the rad50 strain (AID 155);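 note: 0% = growth of vehicle-only cultures of the same strain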; conditions: S. cerevisiae rad50 strain growth inhibition, hits give high values
Procedure, shortened: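 Genetically altered yeast (DNA repair pathway); compound treatment; growth inhibition vs vehicle ctrl.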

[16] = NCI Yeast Anticancer Drug Screen. Data for the CLN2oe strain (AID 163);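 note: 0% = growth of vehicle-only control cultures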; conditions: S. cerevisiae CLN2oe strain, hits give high values
Procedure, shortened: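 Read-out: yeast growth inhibition, expressed relative to vehicle-only controls. The strain bears an engineered cell-cycle alteration.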

[17] = at 5.0 µM (retest, dose inferred, filed as 0.5)
[18] = at 50.0 µM (retest, dose inferred, filed as 5.0)

Measured: growth inhibition

CCN(CC)CCNc1ccc2nc(C)n3c4ccc(OC)cc4c(=O)c1c23
active: [1]; at 33.0 µM 75% | [1]; at 100.0 µM 83% | [13]; at 50.0 µM 77.4% | [14]; at 100.0 µM 74%
inactive: [1]; at 1.2 µM 22% | [1]; at 3.7 µM 47% | [1]; at 11.0 µM 58% | [2]; at 1.2 µM 27% | [2]; at 3.7 µM 21% | [2]; at 11.0 µM 28% | [2]; at 33.0 µM 15% | [2]; at 100.0 µM 21% | [3]; at 1.2 µM 9% | [3]; at 3.7 µM 9% | [3]; at 11.0 µM 3% | [3]; at 33.0 µM 17% | [3]; at 100.0 µM 31% | [4]; at 1.2 µM 36% | [4]; at 3.7 µM 27% | [4]; at 11.0 µM 18% | [4]; at 33.0 µM 26% | [4]; at 100.0 µM 16% | [5]; at 1.2 µM 32% | [5]; at 3.7 µM 39% | [5]; [17] 16% | [5]; at 11.0 µM 37% | [5]; at 33.0 µM 40% | [5]; [18] 52% | [5]; at 50.0 µM 22.8% | [5]; at 100.0 µM 32% | [6]; at 1.2 µM 33% | [6]; at 3.7 µM 24% | [6]; at 11.0 µM 27% | [6]; at 33.0 µM 30% | [6]; at 100.0 µM 48% | [7]; [17] 13% | [7]; [18] 41% | [7]; at 50.0 µM 18.3% | [8]; [17] 25% | [8]; [18] 45% | [8]; at 50.0 µM 28.1% | [9]; at 1.2 µM 11% | [9]; at 3.7 µM 2% | [9]; [17] -31% | [9]; at 11.0 µM -3% | [9]; at 33.0 µM 16% | [9]; [18] 39% | [9]; at 50.0 µM 16.4% | [9]; at 100.0 µM 5% | [10]; at 1.2 µM -22% | [10]; at 3.7 µM -25% | [10]; at 11.0 µM -24% | [10]; at 33.0 µM -15% | [10]; at 100.0 µM -25% | [11]; at 1.2 µM 36% | [11]; at 3.7 µM 27% | [11]; at 11.0 µM 18% | [11]; at 33.0 µM 26% | [11]; at 100.0 µM 16% | [12]; at 1.2 µM 27% | [12]; at 3.7 µM 27% | [12]; at 11.0 µM 26% | [12]; at 33.0 µM 8% | [12]; at 100.0 µM 25% | [13]; [17] 29% | [13]; [18] 56% | [14]; at 1.2 µM 34% | [14]; at 3.7 µM 41% | [14]; at 11.0 µM 57% | [14]; at 33.0 µM 66%

O=[N+]([O-])[O][Sn]([O][Sn]([O][N+](=O)[O-])([c]1ccccc1)[c]1ccccc1)([c]1ccccc1)[c]1ccccc1
inactive: [1]; at 1.2 µM 6% | [1]; at 3.7 µM 9% | [1]; at 11.0 µM 13% | [1]; at 33.0 µM 32% | [1]; at 100.0 µM 57% | [2]; at 1.2 µM -3% | [2]; at 3.7 µM -7% | [2]; at 11.0 µM -11% | [2]; at 33.0 µM -2% | [2]; at 100.0 µM 62% | [3]; at 1.2 µM 8% | [3]; at 3.7 µM -2% | [3]; at 11.0 µM 0% | [3]; at 33.0 µM 20% | [15]; at 1.2 µM 16% | [15]; at 3.7 µM 20% | [15]; [17] 25% | [15]; at 11.0 µM 16% | [15]; at 33.0 µM 28% | [15]; [18] 66% | [15]; at 50.0 µM 65.2% | [5]; at 1.2 µM 9% | [5]; at 3.7 µM 0% | [5]; [17] 11% | [5]; at 11.0 µM 16% | [5]; at 33.0 µM 14% | [5]; [18] 44% | [5]; at 50.0 µM 57.6% | [6]; at 1.2 µM 0% | [6]; at 3.7 µM -8% | [6]; at 11.0 µM -7% | [6]; at 33.0 µM 22% | [7]; [17] 35% | [16]; at 1.2 µM -32% | [16]; at 3.7 µM -48% | [16]; at 11.0 µM -34% | [16]; at 33.0 µM -30% | [16]; at 100.0 µM 29% | [8]; [17] 3% | [8]; [18] 26% | [8]; at 50.0 µM 30.2% | [9]; at 1.2 µM 8% | [9]; at 3.7 µM -4% | [9]; [17] 23% | [9]; at 11.0 µM -7% | [9]; at 33.0 µM 6% | [9]; at 100.0 µM 62% | [10]; at 1.2 µM -47% | [10]; at 3.7 µM -47% | [10]; at 11.0 µM -25% | [10]; at 33.0 µM -26% | [10]; at 100.0 µM 58% | [11]; at 1.2 µM 7% | [11]; at 3.7 µM -3% | [11]; at 11.0 µM 5% | [11]; at 33.0 µM 35% | [12]; at 1.2 µM -6% | [12]; at 3.7 µM -12% | [12]; at 11.0 µM -24% | [12]; at 33.0 µM 51% | [13]; [17] 19% | [13]; [18] 67% | [13]; at 50.0 µM 68%
active: [3]; at 100.0 µM 99% | [15]; at 100.0 µM 85% | [5]; at 100.0 µM 86% | [6]; at 100.0 µM 94% | [7]; [18] 94% | [7]; at 50.0 µM 70% | [9]; [18] 84% | [9]; at 50.0 µM 72.5% | [11]; at 100.0 µM 94% | [12]; at 100.0 µM 98%

O=C(NC(N1CCN(c2cc3c(cc2F)c(=O)c(C(=O)O)cn3C2CC2)CC1)(C(F)(F)F)C(F)(F)F)c1ccccc1
active: [1]; at 33.0 µM 90% | [1]; at 100.0 µM 90% | [15]; at 33.0 µM 88% | [15]; [18] 96% | [15]; at 100.0 µM 91% | [13]; [18] 80%
inactive: [1]; at 1.2 µM -2% | [1]; at 3.7 µM 1% | [1]; at 11.0 µM 17% | [2]; at 1.2 µM -2% | [2]; at 3.7 µM -3% | [2]; at 11.0 µM -1% | [2]; at 33.0 µM 8% | [2]; at 100.0 µM 40% | [3]; at 1.2 µM -2% | [3]; at 3.7 µM -1% | [3]; at 11.0 µM 4% | [3]; at 33.0 µM 27% | [3]; at 100.0 µM 40% | [15]; at 1.2 µM -1% | [15]; at 3.7 µM 5% | [15]; [17] -1% | [15]; at 11.0 µM 19% | [15]; at 50.0 µM 46.8% | [5]; at 1.2 µM -2% | [5]; at 3.7 µM -3% | [5]; [17] 3% | [5]; at 11.0 µM 0% | [5]; at 33.0 µM 35% | [5]; [18] 35% | [5]; at 50.0 µM -19.2% | [5]; at 100.0 µM 67% | [6]; at 1.2 µM -2% | [6]; at 3.7 µM -1% | [6]; at 11.0 µM 2% | [6]; at 33.0 µM 19% | [6]; at 100.0 µM 44% | [7]; [17] 4% | [7]; [18] 25% | [7]; at 50.0 µM 11.2% | [16]; at 1.2 µM 2% | [16]; at 3.7 µM 0% | [16]; at 11.0 µM 1% | [16]; at 33.0 µM 15% | [16]; at 100.0 µM 58% | [8]; [17] -3% | [8]; [18] 20% | [8]; at 50.0 µM 33.9% | [9]; at 1.2 µM 0% | [9]; at 3.7 µM -1% | [9]; [17] -7% | [9]; at 11.0 µM 1% | [9]; at 33.0 µM 2% | [9]; [18] 6% | [9]; at 50.0 µM -13.9% | [9]; at 100.0 µM 48% | [10]; at 1.2 µM -2% | [10]; at 3.7 µM -2% | [10]; at 11.0 µM -1% | [10]; at 33.0 µM 9% | [10]; at 100.0 µM 34% | [11]; at 1.2 µM -4% | [11]; at 3.7 µM -2% | [11]; at 11.0 µM 0% | [11]; at 33.0 µM 11% | [11]; at 100.0 µM 39% | [12]; at 1.2 µM -3% | [12]; at 3.7 µM -2% | [12]; at 11.0 µM 1% | [12]; at 33.0 µM 29% | [12]; at 100.0 µM 58% | [13]; [17] -5% | [13]; at 50.0 µM -1.3% | [14]; at 1.2 µM -3% | [14]; at 3.7 µM -2% | [14]; at 11.0 µM -1% | [14]; at 33.0 µM 20% | [14]; at 100.0 µM 52%
